Bioassay records (PubChem)
TDP1 cell noCPT = qHTS for Inhibitors of human tyrosyl-DNA phosphodiesterase 1 (TDP1): qHTS in cells in absence of CPT; Potency, µM (titrated, usually from 46.2 µM), most hits filed as inhibitors; DT40 Tdp1-/- hTDP1 cells, no CPT, ATP luminescence, 48 h; 420,000 tested, 15% active; further: nearly all actives have a fitted effect of over 55% in size
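DT40 Tdp1-/-;hTDP1 cells, no CPT (DMSO vehicle only), 400 cells/well; compounds pin-transferred; ≥48 hr, 37 °C; CellTiter-Glo 30 min RT dark, luminescence read.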
HT1080NT lethal = qHTS for induction of synthetic lethality in tumor cells producing 2HG: qHTS for the HT-1080-NT fibrosarcoma cell line; HT-1080-NT fibrosarcoma viability, CellTiter-Glo ATP luminescence, 48 h; Potency, µM (titrated, usually from 46.1 µM), hits mostly cytotoxic; 360,000 tested, 1.6% active;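 further: NT is the 2HG producing partner of a matched IDH1 knockdown line; nearly all actives have a fitted effect of over 55% in size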
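Toxicity toward the 2HG-producing NT line was scored as %Activity, normalised to DMSO and no-cell wells, from CellTiter-Glo luminescence after 48 hours' treatment.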
HT1080 IDH1KD tx = qHTS for induction of synthetic lethality in tumor cells producing 2HG: qHTS for the HT-1080-IDH1KD cell line. Potency, µM (series often up to 46.1 µM), hits mostly cytotoxic. HT-1080 IDH1 knockdown viability, ATP luminescence, 48 h. 360,000 tested, 2% active
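Luminescent ATP read-out (CellTiter-Glo, 10 min at room temperature) after 48 h compound exposure at 37 °C gave viability of IDH1-knockdown HT-1080 cells. Activity was normalised to DMSO and cell-free wells, then fitted as concentration-response curves.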
DT40 TDP1 CPT = qHTS for Inhibitors of human tyrosyl-DNA phosphodiesterase 1 (TDP1): qHTS in cells in presence of CPT. chicken DT40 Tdp1-/-;hTDP1 cells + 20 nM CPT, ATP luminescence, 48 h. Potency, µM (doses to about 46.2 µM), hits mostly inhibitors. 420,000 tested, 12% active. AID 686979, 2013; further: nearly all actives have a fitted effect of over 55% in size
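Cell growth measured by CellTiter-Glo luminescence after a minimum 48 h, 37 C compound exposure with 20 nM CPT in Tdp1-knockout DT40 cells stably expressing hTDP1, seeded 400/well; qHTS titration format.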
IL1B secr inh = qHTS for Inhibitors of Inflammasome Signaling: IL-1-beta AlphaLISA Primary Screen | 360,000 tested, 4.7% active | THP-1 LPS/ATP IL-1B secretion, AlphaLISA, 16 h; hits give low values | activity change, % at 57.5 µM; in the data active means activity change below about -50%; inconclusive means mostly about -30% to -49%
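THP-1 cells pretreated 1 hr with compounds (up to 57.5 uM final), then stimulated with LPS (250 ng/mL final) plus ATP (1.25 mM final); secreted IL-1B measured by AlphaLISA after 16 hr, decreased signal indicating inhibition.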
Hits are given with their value; – = inactive; ? = inconclusive; · = no result shown. Sampled rows, rich in hits. Any-hit rate of the full collection: about 19%. Unless noted, the call rests on the fitted dose curve; in most records, active means well fitted curve in the direction sought with a large enough effect; inconclusive means small, poorly fitted or top-dose-only effect, or another doubt; inactive means no such curve, though single readings can be large; an effect the other way counts as inactive or inconclusive.

SMILES	TDP1 cell noCPT	HT1080NT lethal	HT1080 IDH1KD tx	DT40 TDP1 CPT	IL1B secr inh
O=C(COc1ccc(F)cc1)NCC1(N2CCOCC2)CCCCC1	–	–	–	?	–
COC(=O)c1cc(C)nc(Nc2nc(C(N)Cc3ccc(F)cc3)cs2)n1 (stereo unspecified)	–	–	–	?	–
Cc1cccc(N2CCN(C(=O)c3ccncc3)CC2)c1C	20.6µM	9.2µM	13µM	20.6µM	–
CCSc1nsc(NC(=O)Nc2cccc(F)c2)n1	4.11µM	11.6µM	6.51µM	20.6µM	-95.0
O=C(Nc1ccc(Cl)cc1)C1C2CCC3C(CCC21)C3(Cl)Cl (stereo unspecified)	?	–	?	?	–
CCOC(=O)c1cnc2ccc(OC)cc2c1Nc1ccc(OCc2ccccc2Cl)cc1	7.31µM	·	·	11.6µM	·
CCOc1ccccc1CNc1ccc2cc(S(=O)(=O)N3CCC(C)CC3)ccc2n1	23µM	·	·	?	·
COc1ccc(CCNC(=O)c2cnc3sc(N4CCOCC4)nn3c2=O)cc1OC	–	·	·	–	·
Cc1ccc(NC(=O)c2ccc(C#CC3(O)CCCCC3)cc2)cc1C	16µM	–	–	23µM	–
COC(=O)c1ccc(CN(c2ccccn2)S(=O)(=O)c2ccccc2)cc1	?	–	–	–	–
COc1cccc(-c2nn3c(-c4ccccn4)nnc3s2)c1	?	–	–	?	·
O=C(Oc1cc(=O)n2ccccc2n1)c1ccccc1	?	–	–	–	–
Fc1ccc(Nc2ncnc3sc4c(c23)CCC4)cc1F	–	–	–	–	–
CCCSc1ccc([C@@H]2[C@@H]3C(=O)N(C)C(=O)[C@@H]3[C@]3(C(=O)OC)CCCN23)cc1OC	?	–	–	18µM	–
O=C(COC(=O)c1c2c(nc3ccccc13)/C(=C/c1ccco1)CC2)NC1CCCC1	?	–	–	16µM	-61
COc1ccc(C(CNC(=O)c2ccc(-c3ccccc3)cc2)N(C)C)cc1OC (stereo unspecified)	?	18µM	21µM	?	?
Cc1ccc(/C=C2\SC(=S)N(CCCC(=O)NC3CCCC3)C2=O)cc1	18.4µM	–	–	–	–
Cn1cccc1C(=O)N1CCC[C@@]2(CCN(Cc3ccccc3)C2)C1	–	·	·	–	·
COCCN(C(=O)COC(=O)CCC(=O)c1cccs1)c1c(N)n(Cc2ccccc2)c(=O)[nH]c1=O	–	–	–	–	–
Cc1cccc(Sc2ccc([N+](=O)[O-])cc2[N+](=O)[O-])n1	3.3µM	?	18µM	3.3µM	-171
CC1=CC(=O)C(Sc2ccc(C)cc2)=CC1=O	1.6µM	21µM	?	1.8µM	-78
Cc1cc(C(=O)Nc2ncn(Cc3ccc(F)cc3)n2)ccc1[N+](=O)[O-]	–	–	–	–	–
C[C@H]1CN([C@@H](C)CO)C(=O)Cc2cc(NC(=O)CCN3CCOCC3)ccc2O[C@@H]1CN(C)Cc1ccc(Oc2ccccc2)cc1	23µM	–	–	23µM	–
COc1ccccc1NC(=O)Cn1nnc(-c2ccccc2NC(=O)c2cc3ccccc3oc2=O)n1	–	?	?	–	–
O=C(CCN1C(=O)/C(=C\c2ccccc2)SC1=S)Nc1ccc(C(=O)O)cc1	–	–	–	–	–
SMILES	TDP1 cell noCPT	HT1080NT lethal	HT1080 IDH1KD tx	DT40 TDP1 CPT	IL1B secr inh
CCCCN1C(=O)C(=O)N(CC(=O)Nc2sc(CC)cc2C(=O)OCC)C1=O	–	–	–	–	–
Brc1cc2c(cc1/C=N/Nc1nc(N3CCOCC3)nc(N3CCOCC3)n1)OCO2	?	–	–	?	–
CN(Cc1c(F)cccc1Cl)C(=O)CNC(=O)c1sc2ccccc2c1Cl	–	–	–	–	-51.8
O=c1c(O)cccc2cc(O)c(O)c(O)c12	20.6µM	?	–	?	–
CC1(C(=O)Nc2ccc(F)cc2F)CCN1C(=O)CCC1CCCC1 (stereo unspecified)	23.1µM	?	–	?	–
CCC(C)[C@H](NS(=O)(=O)c1ccc(C)cc1)C(=O)N1CCC(C(=O)N[C@@H](Cc2ccccc2)C(=O)O)CC1 (stereo partly specified)	–	–	–	?	–
CCNC(=O)C1CCCN(C(=O)c2ccc(C#N)cc2)CC1 (stereo unspecified)	–	–	–	–	–
